The full data set covers some 8,800 targets. This sample favours those with a hit. About 0.5% of all pairs of compound and target were hits.
Legend:
Test in all cases: log2 fold change, soluble protein after heating vs DMSO (PISA); higher = thermal stabilisation; K562 lysate, 10 uM; active = over 0.2 and 3.5 SD of the protein, either way, in both replicates (recomputed)
[1] = compound: C1=CC=C(C=C1)[C@H](COC2=CC3=C(C=C2)NC(=O)N3)NC(=O)C4=CC=CN(C4=O)CC5=CC(=C(C=C5)F)F
Method in brief: (§1)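 K562 pellets were dounce-homogenised in PBS pH 7.4 containing 1 mM MgCl2, and the crude extract, at 1 mg/mL protein, was exposed to 10 μM compound for 30 min. Aliquots were heated for 3 min across 48°C-58°C, pooled, brought to 0.5% NP-40 at 4°C and spun at 21,000xg for 90 min, with the supernatant taken as soluble protein. TMTpro 16plex LC-MS/MS with equalised channel sums quantified that protein. Values are log-two fold changes in thermal stability relative to solvent controls, taken from duplicates.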

[2] = compound: CC1=C(SC2=C1C(=N[C@H](C3=NN=C(N32)C)CC(=O)N)C4=CC=C(C=C4)Cl)C
Method in brief: as §1

[3] = compound: CC1=C2C(=CC=C1)N=C(N(C2=O)C3=CC=CC=C3C)CN4C=NC5=C(N=CN=C54)N
Method in brief: as §1

[4] = compound: Cc1sc2c(c1C)C(c1ccc(Cl)cc1)=N[C@@H](CC(=O)OC(C)(C)C)c1nnc(C)n1-2
Method in brief: as §1

[5] = compound: c1ccc([C@@H]2C[C@H]2NC2CCNCC2)cc1
Method in brief: as §1

Measured: log2 fold change

C2CD5 isoform 3 (UniProt Q86YS7)
UniProt Q86YS7, sequence (Q86YS7 whole entry, looked up): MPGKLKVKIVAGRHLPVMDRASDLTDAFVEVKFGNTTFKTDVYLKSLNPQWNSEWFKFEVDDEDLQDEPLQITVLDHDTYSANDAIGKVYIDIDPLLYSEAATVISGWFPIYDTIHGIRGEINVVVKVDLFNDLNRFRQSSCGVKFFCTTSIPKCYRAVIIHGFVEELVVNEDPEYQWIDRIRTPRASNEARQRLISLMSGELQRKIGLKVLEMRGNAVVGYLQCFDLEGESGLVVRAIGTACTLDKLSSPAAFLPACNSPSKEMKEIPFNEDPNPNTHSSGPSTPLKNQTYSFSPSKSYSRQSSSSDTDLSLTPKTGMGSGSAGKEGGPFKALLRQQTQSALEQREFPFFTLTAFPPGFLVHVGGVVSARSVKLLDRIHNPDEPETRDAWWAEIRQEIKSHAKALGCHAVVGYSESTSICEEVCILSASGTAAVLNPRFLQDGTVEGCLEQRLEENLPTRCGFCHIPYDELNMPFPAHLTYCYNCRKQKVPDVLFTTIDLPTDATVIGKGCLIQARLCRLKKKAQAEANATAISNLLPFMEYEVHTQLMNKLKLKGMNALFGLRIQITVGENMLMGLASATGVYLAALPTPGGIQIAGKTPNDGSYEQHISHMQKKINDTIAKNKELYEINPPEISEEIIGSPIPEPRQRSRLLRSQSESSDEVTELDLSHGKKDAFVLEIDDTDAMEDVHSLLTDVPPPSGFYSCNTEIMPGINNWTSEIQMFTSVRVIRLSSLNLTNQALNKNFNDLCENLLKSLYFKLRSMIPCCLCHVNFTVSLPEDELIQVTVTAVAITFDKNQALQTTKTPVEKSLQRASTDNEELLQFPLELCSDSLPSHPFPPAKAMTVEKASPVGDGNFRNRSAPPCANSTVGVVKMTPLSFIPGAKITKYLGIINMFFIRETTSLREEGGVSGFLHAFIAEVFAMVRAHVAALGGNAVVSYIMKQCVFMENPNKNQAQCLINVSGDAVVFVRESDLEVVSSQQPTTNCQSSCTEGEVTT
inactive: [1] 0.015 | [2] 0.059 | [3] 0.014 | [4] -0.009 | [5] -0.169

CDC16 (UniProt Q13042)
UniProt Q13042, sequence (Q13042 whole entry, looked up): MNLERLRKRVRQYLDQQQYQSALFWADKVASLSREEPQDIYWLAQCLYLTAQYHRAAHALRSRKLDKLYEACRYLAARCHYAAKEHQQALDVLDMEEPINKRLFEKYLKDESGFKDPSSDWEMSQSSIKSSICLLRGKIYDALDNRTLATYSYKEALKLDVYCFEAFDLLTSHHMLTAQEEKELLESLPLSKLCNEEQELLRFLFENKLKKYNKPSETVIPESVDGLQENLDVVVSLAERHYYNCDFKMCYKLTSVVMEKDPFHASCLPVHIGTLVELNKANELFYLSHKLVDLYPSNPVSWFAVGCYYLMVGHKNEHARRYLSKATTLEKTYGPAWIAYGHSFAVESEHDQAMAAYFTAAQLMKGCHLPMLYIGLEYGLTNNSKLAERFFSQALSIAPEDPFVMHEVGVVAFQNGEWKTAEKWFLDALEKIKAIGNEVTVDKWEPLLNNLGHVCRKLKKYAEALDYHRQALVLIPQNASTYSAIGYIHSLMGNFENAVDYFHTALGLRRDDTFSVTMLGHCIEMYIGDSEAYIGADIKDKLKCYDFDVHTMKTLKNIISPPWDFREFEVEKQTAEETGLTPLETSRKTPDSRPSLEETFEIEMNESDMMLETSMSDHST
inactive: [1] -0.038 | [2] 0.027 | [3] 0.025 | [4] 0.03 | [5] 0.021

CHD4 isoform 2 (UniProt Q14839)
inactive: [1] 0 | [2] 0.003 | [3] 0.029 | [4] 0.021 | [5] 0.009

AURKA (UniProt O14965)
inactive: [1] -0.053 | [2] -0.001 | [3] -0.042 | [4] -0.055 | [5] -0.157

CCNY (UniProt Q8ND76)
UniProt Q8ND76, sequence (Q8ND76 whole entry, looked up): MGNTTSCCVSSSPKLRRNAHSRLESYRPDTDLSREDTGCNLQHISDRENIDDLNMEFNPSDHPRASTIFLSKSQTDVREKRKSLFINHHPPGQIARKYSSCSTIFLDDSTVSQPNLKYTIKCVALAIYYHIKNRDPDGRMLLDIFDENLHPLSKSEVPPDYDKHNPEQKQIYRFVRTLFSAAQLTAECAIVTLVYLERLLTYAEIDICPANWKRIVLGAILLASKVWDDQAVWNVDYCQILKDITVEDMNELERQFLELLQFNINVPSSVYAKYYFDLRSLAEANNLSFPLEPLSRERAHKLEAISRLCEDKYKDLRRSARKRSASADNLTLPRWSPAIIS
inactive: [1] -0.04 | [2] 0.048 | [3] -0.104 | [4] -0.064 | [5] -0.028

BCL2L12 (UniProt Q9HB09)
inactive: [1] 0.162 | [2] 0.119 | [3] 0.035 | [4] -0.011 | [5] -0.044

CEPT1 (UniProt Q9Y6K0)
inactive: [1] -0.13 | [2] -0.017 | [3] 0.062 | [4] -0.054 | [5] 0.061

CAMK2B (UniProt Q13554)
inactive: [1] 0.036 | [2] -0.052 | [3] -0.032 | [4] -0.056 | [5] -0.091

CDKN1C (UniProt P49918)
UniProt P49918, sequence (P49918 whole entry, looked up): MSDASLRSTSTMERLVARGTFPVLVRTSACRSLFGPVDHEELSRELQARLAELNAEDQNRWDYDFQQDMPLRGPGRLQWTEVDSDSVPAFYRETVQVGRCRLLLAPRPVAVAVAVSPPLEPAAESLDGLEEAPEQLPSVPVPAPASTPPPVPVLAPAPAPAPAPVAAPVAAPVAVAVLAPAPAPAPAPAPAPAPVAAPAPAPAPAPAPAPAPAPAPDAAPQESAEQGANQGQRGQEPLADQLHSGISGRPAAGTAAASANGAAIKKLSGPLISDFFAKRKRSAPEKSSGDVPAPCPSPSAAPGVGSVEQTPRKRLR
inactive: [1] 0.035 | [2] -0.012 | [3] 0.185 | [4] 0.094 | [5] 0.025

BTK isoform 2 (UniProt Q06187)
inactive: [1] -0.049 | [2] -0.033 | [3] 0.012 | [4] -0.002 | [5] -0.064

CAPN15 (UniProt O75808)
inactive: [1] -0.047 | [2] 0.063 | [3] -0.017 | [4] -0.011 | [5] 0.056

ATP5PF isoform 2 (UniProt P18859)
inactive: [1] 0.085 | [2] -0.086 | [3] -0.05 | [4] 0.075 | [5] 0.228

ATG4B (UniProt Q9Y4P1)
UniProt Q9Y4P1, sequence (Q9Y4P1 whole entry, looked up): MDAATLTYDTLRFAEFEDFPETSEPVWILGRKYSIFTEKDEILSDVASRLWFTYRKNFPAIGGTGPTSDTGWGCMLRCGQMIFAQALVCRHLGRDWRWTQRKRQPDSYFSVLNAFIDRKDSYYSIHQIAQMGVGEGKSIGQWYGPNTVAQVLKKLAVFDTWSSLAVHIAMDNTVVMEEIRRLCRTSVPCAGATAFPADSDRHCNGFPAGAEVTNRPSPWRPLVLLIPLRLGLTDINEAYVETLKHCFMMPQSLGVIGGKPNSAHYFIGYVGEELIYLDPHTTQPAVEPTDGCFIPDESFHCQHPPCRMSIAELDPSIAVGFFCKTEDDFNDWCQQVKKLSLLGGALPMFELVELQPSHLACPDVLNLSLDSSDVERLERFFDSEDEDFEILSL
inactive: [1] 0.004 | [2] 0.034 | [3] 0.017 | [4] -0.002 | [5] 0.051

BMS1 (UniProt Q14692)
inactive: [1] 0.047 | [2] -0.036 | [3] 0.027 | [4] 0.013 | [5] -0.029

CHD3 isoform 3 (UniProt Q12873)
inactive: [1] -0.009 | [2] 0.027 | [3] 0.024 | [4] 0.035 | [5] 0.038

CDK11B (UniProt P21127)
inactive: [1] -0.035 | [2] 0.029 | [3] 0.005 | [4] 0.035 | [5] -0.001

CELF2 isoform 3 (UniProt O95319)
inactive: [1] -0.009 | [2] -0.012 | [3] 0.005 | [4] 0.012 | [5] 0.08

ATRIP (UniProt Q8WXE1)
UniProt Q8WXE1, sequence (Q8WXE1 whole entry, looked up): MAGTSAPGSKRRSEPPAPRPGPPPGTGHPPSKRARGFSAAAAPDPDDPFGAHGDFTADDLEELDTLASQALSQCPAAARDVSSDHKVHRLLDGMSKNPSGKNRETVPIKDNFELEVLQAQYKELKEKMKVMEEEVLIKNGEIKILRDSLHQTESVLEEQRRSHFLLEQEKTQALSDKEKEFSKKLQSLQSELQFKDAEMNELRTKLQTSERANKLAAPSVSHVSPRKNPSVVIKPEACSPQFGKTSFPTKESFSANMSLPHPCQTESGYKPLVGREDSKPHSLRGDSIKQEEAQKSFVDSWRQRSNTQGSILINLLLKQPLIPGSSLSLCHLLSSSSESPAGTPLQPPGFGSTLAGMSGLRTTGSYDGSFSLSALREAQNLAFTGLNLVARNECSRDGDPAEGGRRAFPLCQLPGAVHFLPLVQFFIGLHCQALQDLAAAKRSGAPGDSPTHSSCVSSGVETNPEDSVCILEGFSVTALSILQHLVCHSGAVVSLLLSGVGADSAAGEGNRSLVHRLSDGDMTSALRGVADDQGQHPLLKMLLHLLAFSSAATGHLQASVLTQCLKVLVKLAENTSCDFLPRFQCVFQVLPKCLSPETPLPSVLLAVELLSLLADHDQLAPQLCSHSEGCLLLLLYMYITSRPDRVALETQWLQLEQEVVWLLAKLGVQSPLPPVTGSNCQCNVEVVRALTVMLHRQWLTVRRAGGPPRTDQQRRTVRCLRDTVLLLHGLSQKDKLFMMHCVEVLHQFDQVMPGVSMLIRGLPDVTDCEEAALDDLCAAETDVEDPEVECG
inactive: [1] -0.042 | [2] -0.02 | [3] -0.056 | [4] -0.032 | [5] 0.093

CEP41 (UniProt Q9BYV8)
inactive: [1] -0.026 | [2] -0.06 | [3] -0.106 | [4] -0.068 | [5] -0.045

CHCHD4 isoform 2 (UniProt Q8N4Q1)
inactive: [1] 0.04 | [2] -0.076 | [3] -0.101 | [4] -0.189 | [5] -0.168

CARS isoform 3 (UniProt P49589)
inactive: [1] -0.026 | [2] 0.014 | [3] 0.007 | [4] 0.035 | [5] 0.03

BCR (UniProt P11274)
inactive: [1] -0.03 | [2] 0.005 | [3] -0.014 | [4] 0.007 | [5] 0.027

C18orf25 isoform 2 (UniProt Q96B23)
inactive: [1] -0.005 | [2] 0.224 | [3] 0.008 | [4] 0.089 | [5] -0.003

CDK5RAP3 isoform 4 (UniProt Q96JB5)
inactive: [1] -0.011 | [2] -0.018 | [3] 0.022 | [4] -0.01 | [5] -0.154

CD63 (UniProt P08962)
inactive: [1] 0.006 | [2] 0.001 | [3] -0.008 | [4] -0.13 | [5] -0.242

CASP9 (UniProt P55211)
inactive: [1] 0.041 | [2] -0.024 | [3] 0.019 | [4] -0.05 | [5] -0.048

CDS2 (UniProt O95674)
inactive: [1] 0.01 | [2] 0.004 | [3] -0.056 | [4] -0.034 | [5] -0.024

BLM (UniProt P54132)
inactive: [1] 0.059 | [2] 0.03 | [3] -0.005 | [4] -0.002 | [5] 0.114

C5orf51 (UniProt A6NDU8)
inactive: [1] -0.047 | [2] -0.023 | [3] 0.001 | [4] -0.026 | [5] 0.092

CALB2 (UniProt P22676)
inactive: [1] -0.067 | [2] -0.053 | [3] 0.009 | [4] -0.007 | [5] 0.013

CHD1L (UniProt Q86WJ1)
inactive: [1] -0.012 | [2] 0.036 | [3] 0.037 | [4] -0.009 | [5] 0.052

CCPG1 isoform 5 (UniProt Q9ULG6)
inactive: [1] -0.069 | [2] -0.118 | [3] 0.046 | [4] -0.082 | [5] -0.026

CCNYL1 (UniProt Q8N7R7)
inactive: [1] -0.007 | [2] -0.089 | [3] -0.009 | [4] -0.058 | [5] -0.079

CFDP1 (UniProt Q9UEE9)
UniProt Q9UEE9, sequence (Q9UEE9 whole entry, looked up): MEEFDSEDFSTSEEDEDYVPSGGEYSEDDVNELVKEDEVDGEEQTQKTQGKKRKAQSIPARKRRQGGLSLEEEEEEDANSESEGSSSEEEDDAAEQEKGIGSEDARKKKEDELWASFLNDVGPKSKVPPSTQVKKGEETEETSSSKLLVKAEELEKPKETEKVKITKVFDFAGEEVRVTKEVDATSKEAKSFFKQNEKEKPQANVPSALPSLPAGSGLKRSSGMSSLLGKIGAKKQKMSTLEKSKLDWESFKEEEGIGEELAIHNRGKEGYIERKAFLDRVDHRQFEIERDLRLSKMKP
inactive: [1] 0.051 | [2] -0.03 | [3] -0.017 | [4] -0.03 | [5] -0.124

CARD11 (UniProt Q9BXL7)
inactive: [1] 0.193 | [2] 0.252 | [3] 0 | [4] -0.084 | [5] -0.019

ATAD1 (UniProt Q8NBU5)
inactive: [1] -0.052 | [2] 0.032 | [3] -0.015 | [4] -0.092 | [5] 0.002

CEP152 (UniProt O94986)
inactive: [1] 0.024 | [2] -0.236 | [3] 0.01 | [4] 0.008 | [5] -0.028

CDAN1 (UniProt Q8IWY9)
inactive: [1] -0.011 | [2] 0.011 | [3] 0.062 | [4] 0.026 | [5] 0.005

ATG10 (UniProt Q9H0Y0)
inactive: [1] 0.008 | [2] 0 | [3] -0.057 | [4] 0.047 | [5] 0.076

AUH (UniProt Q13825)
inactive: [1] 0.034 | [2] 0 | [3] 0.129 | [4] -0.112 | [5] -0.009

CDKN1B (UniProt P46527)
inactive: [1] 0.059 | [2] -0.038 | [3] 0.146 | [4] 0.101 | [5] 0.02

CDK17 isoform 2 (UniProt Q00537)
inactive: [1] 0.072 | [2] 0.099 | [3] 0.109 | [4] 0.072 | [5] -0.146

C8orf37 (UniProt Q96NL8)
UniProt Q96NL8, sequence (Q96NL8 whole entry, looked up): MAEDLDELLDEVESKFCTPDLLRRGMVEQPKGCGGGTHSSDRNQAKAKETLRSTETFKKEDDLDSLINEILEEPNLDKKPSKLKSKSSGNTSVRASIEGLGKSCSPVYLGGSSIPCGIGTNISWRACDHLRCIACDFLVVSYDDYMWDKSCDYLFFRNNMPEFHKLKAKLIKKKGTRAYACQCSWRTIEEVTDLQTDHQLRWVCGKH
inactive: [1] 0.072 | [2] -0.08 | [3] -0.094 | [4] -0.008 | [5] 0.141

BCKDHB (UniProt P21953)
inactive: [1] 0.027 | [2] 0.023 | [3] 0.09 | [4] 0.074 | [5] 0.119

CAPNS1 (UniProt P04632)
inactive: [1] 0 | [2] -0.041 | [3] -0.067 | [4] 0.057 | [5] -0.014

ATP13A1 (UniProt Q9HD20)
inactive: [1] 0.006 | [2] -0.001 | [3] 0.079 | [4] 0.064 | [5] 0.03

BRD4 (UniProt O60885)
inactive: [1] 0.022 | [3] 0.003 | [5] -0.015
active: [2] 0.868 | [4] 0.415

ATP6V0A2 (UniProt Q9Y487)
inactive: [1] -0.011 | [2] -0.017 | [3] 0.026 | [4] -0.015 | [5] -0.114

CDK16 isoform 2 (UniProt Q00536)
UniProt Q00536, sequence (Q00536 whole entry, looked up): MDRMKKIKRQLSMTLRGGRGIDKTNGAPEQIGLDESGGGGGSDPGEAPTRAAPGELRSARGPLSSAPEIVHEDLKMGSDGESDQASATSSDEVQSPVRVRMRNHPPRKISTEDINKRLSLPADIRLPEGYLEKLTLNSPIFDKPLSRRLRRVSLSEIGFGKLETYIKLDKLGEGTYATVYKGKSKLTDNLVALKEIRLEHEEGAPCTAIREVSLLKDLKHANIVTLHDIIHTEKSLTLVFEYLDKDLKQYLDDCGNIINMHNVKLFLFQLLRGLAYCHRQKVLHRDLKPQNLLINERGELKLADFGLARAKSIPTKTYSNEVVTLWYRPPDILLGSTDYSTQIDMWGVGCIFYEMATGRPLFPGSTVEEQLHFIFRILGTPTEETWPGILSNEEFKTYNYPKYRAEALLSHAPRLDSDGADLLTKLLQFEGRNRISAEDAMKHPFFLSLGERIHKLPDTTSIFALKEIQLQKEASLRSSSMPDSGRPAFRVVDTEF
inactive: [1] -0.02 | [2] -0.059 | [3] -0.11 | [4] -0.011 | [5] -0.049

CCT6A (UniProt P40227)
UniProt P40227, sequence (P40227 whole entry, looked up): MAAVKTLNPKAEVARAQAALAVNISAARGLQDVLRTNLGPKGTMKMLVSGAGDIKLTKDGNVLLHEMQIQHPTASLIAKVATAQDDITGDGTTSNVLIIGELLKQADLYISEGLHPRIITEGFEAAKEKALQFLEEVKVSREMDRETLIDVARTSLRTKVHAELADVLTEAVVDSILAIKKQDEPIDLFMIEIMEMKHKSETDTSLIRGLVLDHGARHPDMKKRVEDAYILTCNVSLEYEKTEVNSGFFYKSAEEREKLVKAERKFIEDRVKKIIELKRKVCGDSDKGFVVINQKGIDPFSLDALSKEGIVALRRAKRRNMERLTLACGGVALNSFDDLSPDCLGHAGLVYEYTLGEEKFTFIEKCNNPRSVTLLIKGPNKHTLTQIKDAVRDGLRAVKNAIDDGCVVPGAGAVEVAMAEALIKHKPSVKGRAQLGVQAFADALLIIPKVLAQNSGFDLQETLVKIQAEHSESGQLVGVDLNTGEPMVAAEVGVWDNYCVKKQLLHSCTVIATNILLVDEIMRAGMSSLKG
inactive: [1] 0.007 | [2] -0.007 | [3] -0.01 | [4] 0.004 | [5] 0.025

AURKAIP1 (UniProt Q9NWT8)
inactive: [1] 0.05 | [2] 0.032 | [3] -0.014 | [4] 0.024 | [5] 0.034

CDC45 isoform 3 (UniProt O75419)
inactive: [1] 0.076 | [2] -0.01 | [3] 0 | [4] -0.018 | [5] 0.026
